Experimental data: PubChem BioAssay
Activity calls are given as the source filed them.

Key:
[1] = tested on: Human papillomavirus type 1a protein E7 (residues 44-93); assay: small molecules binding HPV E7 44-93 – biochemical, small-molecule microarray, residues 44-93, 635 nm fluorescence, primary screen (AID 1108); conditions: fluorescence 635 nm, higher = more signal;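 further: E7 fragment applied at 1 µg/mL in TBST for 1 h at 4 C; score combines spot fluorescence with its signal to noise ratio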
[2] = hepatitis C replication reporter changes, two-sided – Huh7 cells, luciferase reporter, HCV replication inhibitor project, primary screen (AID 1109); conditions: Huh7 HCV replicon luciferase reporter, 48 h; higher = more signal;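 further: huh7 hepatoma cells harbouring a luciferase neomycin HCV replicon reporter; luciferase luminescence as measure of HCV replicon replication; test concentration not given here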
[3] = biological target: Left-right determination factor 2 (Homo sapiens) (UniProt O00292); assay: small molecules binding LEFTY2 protein – biochemical, small-molecule microarray, 635 nm fluorescence scan, primary screen (AID 1110); conditions: higher = more signal
[4] = biological target: Calmodulin-1 (Homo sapiens) (UniProt P0DP23); assay: small molecules binding calmodulin-1 with EGTA – biochemical, small-molecule microarray, Cy5-labelled CALM1, profiling panel (AID 1111); conditions: Cy5-CALM1 binding fluorescence, higher = more signal;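 further: labelled calmodulin applied in Tris saline Tween buffer holding calcium plus EGTA and DTT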
[5] = biological target: Calmodulin-1 (Homo sapiens) (UniProt P0DP23); assay: small molecules binding Ca-loaded calmodulin-1 – biochemical, small-molecule microarray, Cy5-labelled CALM1, plus calcium, artefact control for SMM control-protein annotation, profiling panel (AID 1112); conditions: Cy5-CALM1 binding fluorescence, higher = more signal;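 further: score merges spot fluorescence with signal to noise from triplicate slides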
[6] = probe aWnt5a binding to arrayed compounds – biochemical, biotinylated probe, 635/667 nm fluorescence, primary screen (AID 1113); conditions: small-molecule microarray, higher = more signal;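 further: score merges 667 nm fluorescence intensity with signal-to-noise per printed feature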
[7] = probe aShh binding to arrayed compounds – biochemical, biotinylated probe, 635/667 nm fluorescence, primary screen (AID 1114); conditions: small-molecule microarray, higher = more signal;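 further: probe is biotin-labelled aShh protein from a stem cell growth factor screen; measures binding of labelled protein to compounds printed on the slide; score merges feature fluorescence at 667 nm with signal-to-noise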
[8] = probe aNog binding to arrayed compounds – biochemical, biotinylated probe, 635/667 nm fluorescence, primary screen (AID 1115); conditions: small-molecule microarray, higher = more signal;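 further: probe is biotinylated aNog protein used at 0.15 µg/mL for 1 h at 4 C; z-score combines 667 nm fluorescence of each spot with its signal to noise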
[9] = biological target: Torsin-1A-interacting protein 1 (Homo sapiens) (UniProt Q5JTV8); assay: compound microarray binding of lysate hLAP1 – cell lysate, small-molecule microarray, COS7 lysate, 635/667 nm fluorescence, primary screen (AID 1116); conditions: 635 nm fluorescence, higher = more signal
[10] = biological target: Alpha-bungarotoxin (Bungarus multicinctus) (UniProt P60615); assay: compounds binding labelled alpha-BTX control protein – biochemical, small-molecule microarray, Alexa647 label, 635/667 nm fluorescence, artefact control for SMM control protein annotation, profiling panel (AID 1117); conditions: alpha-BTX-A647 binding fluorescence, higher = more signal
Albumin (Bos taurus) = Albumin (Bos taurus) (UniProt P02769); assay: compounds binding labelled BSA control protein – biochemical, small-molecule microarray, Alexa647 label, 635/667 nm fluorescence, artefact control for SMM control protein annotation, profiling panel (AID 1118); conditions: BSA-A647 binding, fluorescence 635 nm, higher = more signal;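 further: score merges 667 nm emission intensity and signal-to-noise per printed compound spot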
[11] = probe aXIP binding to arrayed compounds – biochemical, NeuroSMM set, 635/667 nm fluorescence, primary screen (AID 1119); conditions: small-molecule microarray, higher = more signal, called active from +8 up or from −8 down;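 further: probe is the protein aXip251-270 applied at 1 µg/mL to compound-printed slides; binding of probe to printed compounds measured as 667 nm fluorescence plus signal to noise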
[12] = probe aNOTCH3 binding on compound microarray – biochemical, small-molecule microarray, 635/667 nm fluorescence, primary screen (AID 1120); conditions: higher = more signal;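 further: probe is a biotin-tagged antibody raised against NOTCH3 rather than NOTCH3 protein; score merges spot fluorescence near 667 nm with spot signal to noise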
[13] = probe aNOTCH2 binding on compound microarray – biochemical, small-molecule microarray, 635/667 nm fluorescence, primary screen (AID 1121); conditions: higher = more signal;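 further: score merges feature fluorescence read at 667 nm with its signal to noise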
[14] = biological target: Carbonic anhydrase 2 (Homo sapiens) (UniProt P00918); assay: compounds binding carbonic anhydrase 2 – biochemical, small-molecule microarray, Alexa647-labelled CAII, profiling panel (AID 1122); conditions: CAII-A647 binding fluorescence, higher = more signal
[15] = COS7 lysate on small-molecule microarray, probe aHis, 635 nm (AID 1123); conditions: COS7 cell lysate, fluorescence, higher = more signal;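 further: z-score combines 667nm fluorescence intensity with signal-to-noise per printed compound spot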
[16] = probe aLAP1 signal on lysate-treated microarray – cell lysate, small-molecule microarray, COS7 lysate, primary screen (AID 1124); conditions: probe aLAP1, fluorescence, higher = more signal;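 further: lysate comes from COS7 cells expressing LAP1 and is applied at 0.3 µg/mL; score merges spot fluorescence near 667 nm with signal-to-noise over triplicate slides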
Sam68 (KHDRBS1) = assay: compounds binding KHDRBS1 protein – biochemical, small-molecule microarray, 635 nm fluorescence, primary screen (AID 1125); conditions: higher = more signal;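 further: score merges 667 nm channel intensity with signal to noise over triplicate slides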
[17] = tested on: Chordin-like protein 2 (CHRDL2); assay: compounds binding chordin-like 2 – biochemical, small-molecule microarray, 635 nm fluorescence, primary screen (AID 1126); conditions: fluorescence 635 nm, higher = more signal;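 further: printed compound slides probed with Chrdl2 protein at 4 µg/mL for 1 h at 4 C; score merges 667 nm emission intensity with signal to noise over three replicate slides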
[18] = biological target: Concanavalin-A (Canavalia ensiformis) (UniProt P02866); assay: compounds binding concanavalin A lectin – biochemical, small-molecule microarray, Alexa647 label, 635 nm, artefact control for SMM control protein annotation, primary screen (AID 1127); conditions: ConA-A647 binding fluorescence, higher = more signal;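 further: z combines 667 nm emission intensity with signal-to-noise across three replicate slides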
Sequence of Concanavalin-A (Canavalia ensiformis) (P02866 whole entry, looked up): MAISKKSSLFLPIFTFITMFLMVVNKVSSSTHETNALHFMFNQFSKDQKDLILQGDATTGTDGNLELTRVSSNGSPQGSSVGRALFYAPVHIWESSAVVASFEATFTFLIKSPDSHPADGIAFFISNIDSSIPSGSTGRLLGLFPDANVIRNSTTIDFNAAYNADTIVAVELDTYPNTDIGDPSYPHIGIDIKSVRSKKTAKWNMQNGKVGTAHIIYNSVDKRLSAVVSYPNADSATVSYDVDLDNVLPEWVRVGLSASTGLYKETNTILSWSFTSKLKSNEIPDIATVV

Sequence of Torsin-1A-interacting protein 1 (Homo sapiens) (Q5JTV8 whole entry, looked up): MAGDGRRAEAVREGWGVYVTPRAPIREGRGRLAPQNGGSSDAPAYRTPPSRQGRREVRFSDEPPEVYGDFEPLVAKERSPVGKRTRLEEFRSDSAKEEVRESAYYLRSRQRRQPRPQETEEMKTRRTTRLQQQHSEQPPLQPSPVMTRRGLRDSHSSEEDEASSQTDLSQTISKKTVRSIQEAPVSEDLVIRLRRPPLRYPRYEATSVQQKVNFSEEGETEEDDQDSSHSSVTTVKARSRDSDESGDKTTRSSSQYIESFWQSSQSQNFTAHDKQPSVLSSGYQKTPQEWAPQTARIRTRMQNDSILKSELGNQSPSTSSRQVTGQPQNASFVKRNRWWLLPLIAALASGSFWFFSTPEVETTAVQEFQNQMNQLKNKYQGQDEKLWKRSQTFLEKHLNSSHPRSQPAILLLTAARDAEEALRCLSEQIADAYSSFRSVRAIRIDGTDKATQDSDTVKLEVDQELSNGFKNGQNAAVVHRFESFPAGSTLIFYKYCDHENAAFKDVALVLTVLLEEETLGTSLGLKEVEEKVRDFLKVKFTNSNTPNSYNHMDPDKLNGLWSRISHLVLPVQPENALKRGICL
Sequence of Albumin (Bos taurus) (P02769 whole entry, looked up): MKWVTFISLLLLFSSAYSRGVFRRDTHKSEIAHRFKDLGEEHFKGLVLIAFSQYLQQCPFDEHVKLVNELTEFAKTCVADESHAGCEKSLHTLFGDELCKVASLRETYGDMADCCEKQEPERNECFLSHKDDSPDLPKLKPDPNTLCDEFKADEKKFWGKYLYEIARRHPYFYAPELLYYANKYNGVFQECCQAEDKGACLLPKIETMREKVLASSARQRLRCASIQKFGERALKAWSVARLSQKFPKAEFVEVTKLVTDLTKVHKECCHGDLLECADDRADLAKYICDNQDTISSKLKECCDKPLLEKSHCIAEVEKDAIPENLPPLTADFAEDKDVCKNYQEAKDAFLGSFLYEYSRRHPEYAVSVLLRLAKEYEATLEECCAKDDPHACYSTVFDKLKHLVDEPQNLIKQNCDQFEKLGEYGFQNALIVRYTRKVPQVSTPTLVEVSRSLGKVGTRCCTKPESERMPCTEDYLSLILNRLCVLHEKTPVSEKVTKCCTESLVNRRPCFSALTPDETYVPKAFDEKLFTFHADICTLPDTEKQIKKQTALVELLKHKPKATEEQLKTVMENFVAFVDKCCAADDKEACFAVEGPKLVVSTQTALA
Sequence of Left-right determination factor 2 (Homo sapiens) (O00292 whole entry, looked up): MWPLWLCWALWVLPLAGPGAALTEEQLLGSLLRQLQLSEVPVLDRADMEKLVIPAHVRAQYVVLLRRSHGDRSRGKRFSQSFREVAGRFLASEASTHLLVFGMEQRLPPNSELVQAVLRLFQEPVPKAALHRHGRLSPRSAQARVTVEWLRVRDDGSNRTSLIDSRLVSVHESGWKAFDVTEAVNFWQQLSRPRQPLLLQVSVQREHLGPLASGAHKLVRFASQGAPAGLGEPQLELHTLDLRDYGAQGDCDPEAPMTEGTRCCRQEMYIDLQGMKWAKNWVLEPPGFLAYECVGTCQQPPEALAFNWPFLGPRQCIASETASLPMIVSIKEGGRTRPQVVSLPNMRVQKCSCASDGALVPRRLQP
Sequence of Alpha-bungarotoxin (Bungarus multicinctus) (P60615 whole entry, looked up): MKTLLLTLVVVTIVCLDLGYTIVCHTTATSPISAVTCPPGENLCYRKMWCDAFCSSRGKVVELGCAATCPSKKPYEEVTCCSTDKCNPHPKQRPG

Row | Structure (SMILES) | composite z-score [1] | z-score [2] | composite z-score [3] | composite z-score [4] | composite z-score [5] | composite z-score [6] | composite z-score [7] | composite z-score [8] | composite z-score [9] | composite z-score [10] | composite z-score (Albumin (Bos taurus)) | composite Z-score [11] | composite z-score [12] | composite z-score [13] | composite z-score [14] | composite z-score [15] | composite z-score [16] | composite z-score (Sam68 (KHDRBS1)) | composite z-score [17] | composite z-score [18]
1 | COC(OC)[C@@H](C)[C@H](OC)[C@@H](C)[C@H](OC)c1ccccc1 | -0.567 | 0.928 | 0.4 | -1.15 | -0.647 | -0.225 | -0.273 | 0.108 | 0.0678 | -0.0469 | -0.355 | 0.273 (inactive) | -0.0647 | -0.15 | -0.552 | -0.729 | -0.266 | -1.16 | 0.473 | -0.18
2 | COc1ccc(O[C@H]2C=C[C@@H](c3ccccc3)O[C@@H]2COC(=O)NCc2cccc3ccccc23)cc1 | 0.125 | -2.19 | -0.0808 | -0.413 | -0.329 | -0.104 | 0.23 | -0.116 | 0.469 | 0.33 | -0.194 | -0.341 (inactive) | -0.191 | -0.159 | -0.219 | -0.146 | -0.0544 | -0.0446 | 0.281 | 0.335
3 | COC(=O)[C@H](CCSC)NC(=O)CC=C[C@@H](C)CO | 0.264 | 0.748 | 1.58 | -1.12 | -2.32 | 0.149 | -0.0192 | -0.394 | 1.21 | -0.614 | -0.245 | -0.131 (inactive) | -0.0651 | -0.143 | 0.0952 | 1.42 | -0.226 | 1.29 | 1.5 | 0.483
4 | CO[C@@H]1COC(=O)[C@H](COCc2ccccc2)NC(=O)CC=C[C@@H](C)[C@H](OC)COC(=O)[C@@H](C)NC(=O)CC=C[C@H]1C | -0.747 | -0.536 | 0.583 | -1.78 | -2.61 | -0.18 | 0.0062 | -0.643 | 0.343 | -1.31 | -0.764 | -0.0478 (inactive) | 0.127 | -0.126 | -0.557 | -0.887 | -0.184 | 0.0125 | 1.02 | -3.28
5 | CCOC(=O)[C@H](CC(C)C)NC(=O)CCC1CC(OC(=O)NCc2ccc3c(c2)OCO3)CC2(CCCC(COC(=O)NCCOc3ccccc3)O2)O1 (stereo not given in full) | 1.35 | -1.07 | 0.715 | -0.0232 | -0.466 | 0.0232 | -0.0289 | -0.404 | 0.303 | 0.905 | 0.232 | -0.198 (inactive) | 0.0469 | -0.178 | 0.166 | 1.22 | -0.248 | 1.33 | 0.99 | 1.14
6 | CC(CCC(=O)OC[C@H]1O[C@H](C#Cc2ccccc2)C=C[C@@H]1Oc1ccc(C)cc1)=NOC(C)CN1CCCc2nc(C)c(C)cc21 (stereo not given in full) | 1.21 | -0.456 | 0.447 | 0.687 | -0.0954 | -0.0944 | -0.0146 | 0.125 | 0.132 | 0.898 | 0.412 | -0.266 (inactive) | -0.0647 | -0.0793 | -0.0994 | 1.12 | -0.114 | 1.14 | 0.281 | 0.924
7 | CC(C)CON=C1C[C@@H](O)[C@@H](O)[C@@H]2[C@@H]3C(=O)N([C@@H](C)c4ccccc4)C(=O)[C@@H]3CC[C@@H]12 | -0.0319 | -0.265 | 0.236 | -0.231 | -0.282 | -0.124 | -0.289 | -0.222 | 0.179 | 0.0887 | 0.538 | -0.293 (inactive) | -0.145 | -0.153 | -0.139 | -0.039 | -0.0296 | 0.132 | 0.417 | 0.0928
8 | CC(C)CON=C1C[C@@H](O)[C@@H](O)[C@@H]2[C@@H]3C(=O)N(Cc4ccc5c(c4)OCO5)C(=O)[C@@H]3CC[C@@H]12 | 0.44 | 0.081 | -0.119 | 0.349 | -0.311 | -0.0279 | -0.0769 | -0.103 | 0.086 | 0.748 | 0.713 | 0.311 (inactive) | -0.179 | -0.0891 | 0.614 | 0.862 | -0.0121 | 0.853 | -0.0113 | 0.922
